Inconclusive results are not listed. The source made the active and inactive calls. Calls come from the whole dose curve; as a rule, active = well fitted curve in the direction sought with a large enough effect; inconclusive = small, poorly fitted or top-dose-only effect, or another doubt; inactive = no such curve, though single readings can be large; an effect the other way counts as inactive or inconclusive.
Key:
C33A = experiment: Primary qHTS to identify gynecologic anti-cancer compounds using libraries of approved drugs and bioactive compounds (AID 1345084); conditions: Gynecologic cancer cell panel viability, ATPlite luminescence, 48 h; series mostly up to 57.5 µM; note: nearly all actives have a fitted effect of over 55% in size; note: potency is the fitted concentration of half-maximal effect
In short: (§1)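 Five-concentration response, 48 h; readout is ATP-driven luciferase luminescence.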

CAOV3 = experiment: as above; conditions: Gynecologic cancer cell panel viability, ATPlite luminescence, 48 h; series mostly up to 57.5 µM
In short: as §1

CASKI = experiment: as above; conditions: Gynecologic cancer cell panel viability, ATPlite luminescence, 48 h; series mostly up to 57.5 µM
In short: as §1

Es-2 = experiment: as above; conditions: Gynecologic cancer cell panel viability, ATPlite luminescence, 48 h; series mostly up to 57.5 µM
In short: as §1

HeLa = experiment: as above; conditions: Gynecologic cancer cell panel viability, ATPlite luminescence, 48 h; series mostly up to 57.5 µM
In short: as §1

Hek293T = experiment: as above; conditions: Gynecologic cancer cell panel viability, ATPlite luminescence, 48 h, control line for the selectivity index; series mostly up to 57.5 µM
In short: as §1

OV90 = experiment: as above; conditions: Gynecologic cancer cell panel viability, ATPlite luminescence, 48 h; series mostly up to 57.5 µM
In short: as §1

PA-1 = experiment: as above; conditions: Gynecologic cancer cell panel viability, ATPlite luminescence, 48 h; series mostly up to 57.5 µM
In short: as §1

SKOV3 = experiment: as above; conditions: Gynecologic cancer cell panel viability, ATPlite luminescence, 48 h; series mostly up to 57.5 µM
In short: as §1

Tov-21-G = experiment: as above; conditions: Gynecologic cancer cell panel viability, ATPlite luminescence, 48 h; series mostly up to 57.5 µM
In short: as §1

Tov112D = experiment: as above; conditions: Gynecologic cancer cell panel viability, ATPlite luminescence, 48 h; series mostly up to 57.5 µM
In short: as §1

JEG-3 = experiment: as above; conditions: Gynecologic cancer cell panel viability, ATPlite luminescence, 48 h; series mostly up to 57.5 µM
In short: as §1

[1] = qHTS assay to identify inhibitors of the type 1 interferon - major histocompatibility complex class I in skeletal muscle: Counter screen cell viability and HiBit confirmation (AID 1347412); conditions: iHSKM muscle cells + IFN-b, HiBiT or CellTiter-Glo, 24 h; Viability; at 45.9 µM (top of the series); note: nearly all actives have a fitted effect of over 60% in size
In short: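 After 24 h with human IFN-beta (4 ng/ml) and compound titrations (top 46 uM final, 1:3, 12 points), HLA-B HiBit myoblasts were lysed for either Nano-Glo HiBiT luminescence or CellTiter Glo viability on paired plates.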
% is set by controls: 0 for no effect and ±100 for the full control effect.

CC(Cc1cc2c(c(C(N)=O)c1)N(CCCO)CC2)NCCOc1ccccc1OCC(F)(F)F (configuration not stated)
inactive: Potency (C33A) | Potency (CAOV3) | Potency (CASKI) | Potency (Es-2) | Potency (HeLa) | Potency (Hek293T) | Potency (OV90) | Potency (PA-1) | Potency (SKOV3) | Potency (Tov-21-G) | Potency (Tov112D)

COc1c2c(c(C)c3c1C(=O)OC3)OC1(C)CC(O)C(C(C)(C)O)C(C)(CCC(=O)O)C1C2 (configuration not stated)
inactive: Potency (C33A) | Potency (CAOV3) | Potency (CASKI) | Potency (Es-2) | Potency (Hek293T) | Potency (JEG-3) | Potency (OV90) | Potency (PA-1) | Potency (SKOV3) | Potency (Tov-21-G) | Potency (Tov112D)

Cc1cc(C(=O)N2Cc3cnn(C)c3Nc3ccccc32)ccc1CNC(=O)N1CCC[C@H]1C(=S)N1CCCN(C)CC1
inactive: Potency (C33A) | Potency (CAOV3) | Potency (Es-2) | Potency (HeLa) | Potency (Hek293T) | Potency (JEG-3) | Potency (OV90) | Potency (PA-1) | Potency (Tov-21-G) | Potency (Tov112D)

C=C(C(=O)OC)C1C(O)CC2(C)C(O)CCC(=O)C2C1O (configuration not stated)
inactive: Potency (C33A) | Potency (CAOV3) | Potency (CASKI) | Potency (Hek293T) | Potency (JEG-3) | Potency (OV90)

COc1cc2c(cc1OC)N1C(=O)C[C@]34C=CCN5CC[C@@H]2[C@@H](CC3)[C@]514
inactive: Potency (C33A) | Potency (CAOV3) | Potency (Es-2) | Potency (HeLa) | Potency (Hek293T) | Potency (JEG-3) | Potency (OV90) | Potency (PA-1) | Potency (SKOV3) | Potency (Tov-21-G) | Potency (Tov112D)

CC1(C)CC[C@@]2(C(=O)O[C@@H]3O[C@H](CO)[C@@H](O)[C@H](O)[C@H]3O)C(C1)C1=CCC3[C@@]4(C)CC[C@@H](O[C@@H]5O[C@H](C(=O)O)[C@@H](O[C@@H]6OC[C@@H](O)[C@H](O)[C@H]6O)[C@H](O[C@@H]6OC[C@](O)(CO)[C@H]6O)[C@H]5O)C(C)(C)C4CC[C@@]3(C)[C@]1(C)C[C@H]2O (some centres not stated)
inactive: activity change, negative = cytotoxicity (C33A) -0.239% [at 11.6 µM] | activity change, negative = cytotoxicity (CAOV3) -43.7% [at 11.6 µM] | activity change, negative = cytotoxicity (CASKI) -25.1% [at 11.6 µM] | activity change, negative = cytotoxicity (Es-2) -7.12% [at 11.6 µM] | activity change, negative = cytotoxicity (Hek293T) 3.52% [at 11.6 µM] | activity change, negative = cytotoxicity (JEG-3) -1.03% [at 11.6 µM] | activity change, negative = cytotoxicity (OV90) -1.26% [at 11.6 µM] | activity change, negative = cytotoxicity (PA-1) -34.8% [at 11.6 µM] | activity change, negative = cytotoxicity (SKOV3) -2.96% [at 11.6 µM] | activity change, negative = cytotoxicity (Tov112D) -29.7% [at 11.6 µM]

N#Cc1ccc(-c2cnc3[nH]cc(NC(=O)c4cccnc4)c3c2)cc1
inactive: Potency (C33A) | Potency (CAOV3) | Potency (CASKI) | Potency (Hek293T) | Potency (JEG-3) | Potency (Tov112D)

COC(=O)N[C@@H](C)CNc1nccc(-c2cn(C(C)C)nc2-c2cc(Cl)cc(NS(C)(=O)=O)c2F)n1
inactive: Potency (C33A) | Potency (CAOV3) | Potency (CASKI) | Potency (HeLa) | Potency (Hek293T) | Potency (OV90) | Potency (PA-1) | Potency (Tov112D) | activity change, negative = inhibition [1] -18.1%
active: Potency (Tov-21-G) 1.58 µM

Cc1c(CN2CCN(C(=O)C(C)O)CC2)sc2c(N3CCOCC3)nc(-c3cnc(N)nc3)nc12 (configuration not stated)
active: Potency (C33A) 2 µM | Potency (CAOV3) 1.41 µM | Potency (CASKI) 1.26 µM | Potency (Hek293T) 0.891 µM | Potency (OV90) 1.78 µM | Potency (SKOV3) 1 µM | Potency (Tov-21-G) 2.24 µM

— PubChem BioAssay (NCATS)
